# Assay results as given in PubChem BioAssay (NCATS).
# Where “and” joins values, the source holds several entries; their conditions need not be identical. Equal values may be shown once. Values without a mark were called inactive. Results filed as inconclusive are left out. Calls of active or inactive are those of the source.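 How the source made its calls, unless noted: active means compounds whose dose series gives a full or clear partial fitted curve of increased nuclear translocation; inconclusive means weak partial curve or effect only at the top dose; inactive means no dose-dependent translocation response.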
# How the values were obtained:
# [1] = target: Glucocorticoid receptor (Homo sapiens) (UniProt P04150); assay: GR-GFP Redistribution (AID 450); settings: U2OS GR-GFP nuclear translocation, laser cytometry, 2 h; further: potency means the concentration at half of the fitted maximal effect
# Sequence of Glucocorticoid receptor (Homo sapiens) (P04150 whole entry, looked up, the tested form may be a part): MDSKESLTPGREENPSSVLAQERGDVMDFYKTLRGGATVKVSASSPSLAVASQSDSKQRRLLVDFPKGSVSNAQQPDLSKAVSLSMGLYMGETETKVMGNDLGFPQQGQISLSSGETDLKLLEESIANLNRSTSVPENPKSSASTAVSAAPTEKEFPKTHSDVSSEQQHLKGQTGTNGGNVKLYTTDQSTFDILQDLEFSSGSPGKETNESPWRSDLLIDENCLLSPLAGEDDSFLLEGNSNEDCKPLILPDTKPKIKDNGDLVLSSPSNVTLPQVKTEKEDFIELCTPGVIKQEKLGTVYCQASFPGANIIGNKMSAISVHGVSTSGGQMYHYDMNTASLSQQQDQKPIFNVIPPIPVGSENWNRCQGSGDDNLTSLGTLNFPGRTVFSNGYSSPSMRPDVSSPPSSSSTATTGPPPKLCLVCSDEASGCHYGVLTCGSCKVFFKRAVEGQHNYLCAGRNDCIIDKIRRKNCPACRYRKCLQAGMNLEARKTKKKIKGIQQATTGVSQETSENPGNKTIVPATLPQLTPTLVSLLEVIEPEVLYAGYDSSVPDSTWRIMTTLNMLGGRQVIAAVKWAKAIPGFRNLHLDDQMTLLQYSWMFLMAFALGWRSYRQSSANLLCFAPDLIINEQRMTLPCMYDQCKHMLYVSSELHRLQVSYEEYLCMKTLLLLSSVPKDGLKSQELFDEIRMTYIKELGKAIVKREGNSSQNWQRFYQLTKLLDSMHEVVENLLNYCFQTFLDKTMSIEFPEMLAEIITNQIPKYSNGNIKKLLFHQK
# [2] = target: Glucocorticoid receptor (Homo sapiens) (UniProt P04150); assay: GR-EFC Redistribution (AID 451; calls by dose curve; further: potency means the concentration at half of the fitted maximal effect); settings: CHO-K1 GR-EFC translocation, beta-gal luminescence, 2 h
# Method in brief: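 CHO-K1 cells stably expressing nuclear-localized β-gal enzyme acceptor and GR fused C-terminally to the enzyme donor fragment; ligand-driven nuclear translocation restores β-gal by complementation. Compounds titrated up to 46 uM final, 2 h at 37 °C; luminescence read.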
# [3] = target: Mitogen-activated protein kinase 10 (Mus musculus) (UniProt Q61831); assay: JNK3 AlphaScreen Assay (AID 530; active means well fitted curve in either direction with a large enough effect, not every such curve was filed as active;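 further: kinase came from lysate of stimulated human HepG2 cells; signal reports phosphorylation of biotinylated GST-cJun 1-79 at Ser73 with 10 µM ATP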); settings: JNK3 lysate, c-Jun phosphorylation; series mostly up to 57.1 µM
# Method in brief: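 Biotinylated GST-cJun(1-79) served as substrate for JNK3 in HepG2 lysates stimulated with IL-1beta and TNF-alpha. ATP was 10 uM final, pH 7.6. Ser73 phosphorylation was quantified by AlphaScreen (680 nm excitation).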
Structure (SMILES),Potency [1],Potency [2],outcome [3]
CN(C)c1cc2c(Nc3ccc4c(cnn4Cc4ccccc4)c3)ncnc2cn1,> 46 µM,> 46 µM,inactive
CC(NCCC(c1ccccc1)c1ccccc1)c1ccccc1 (stereo unspecified),> 20.6 µM,–,–
CCCC(=O)O[C@]1(C(=O)CCl)[C@@H](C)C[C@H]2[C@@H]3CCC4=CC(=O)C=C[C@]4(C)[C@@]3(F)C(=O)C[C@@]21C,< 5.9e-06 µM (active),–,–
NC(N)=NCCCCN=C(N)N,> 46 µM and > 20.6 µM,> 46 µM and > 20.6 µM,inactive
NCC(=O)O,> 46 µM,> 46 µM,inactive
CC1(C)O[C@@H]2C[C@H]3[C@@H]4CCC5=CC(=O)C=C[C@]5(C)[C@@]4(F)[C@@H](O)C[C@]3(C)[C@]2(C(=O)CO)O1,0.00313 µM (active),–,–
Clc1ccc2c(c1)N=C(N1CCNCC1)c1ccccc1N2,> 46 µM,> 46 µM,inactive
CCCCCC(=O)O[C@]1(C(C)=O)CC[C@H]2[C@@H]3CCC4=CC(=O)CC[C@]4(C)[C@H]3CC[C@@]21C,0.00527 µM (active),–,–
Nc1c[n+](N2CCOCC2)no1,> 46 µM,> 46 µM,inactive
CC(=O)[C@@]1(O)CC[C@H]2[C@@H]3C[C@H](C)C4=CC(=O)CC[C@]4(C)[C@H]3CC[C@@]21C,0.00082 µM (active),–,–
CN1CCCN(C(c2ccccc2)c2ccc(Cl)cc2)CC1 (stereo unspecified),6.11 µM (active),–,–
